FBA Mtb inh – Mtb fructose-bisphosphate aldolase inhibition. 2.3% of 360,000 active. inhibition, % at 1 µM. purified M. tuberculosis FBA, fluorescence read-out. P9WQA3;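 further: 0% = vehicle and 100% = reference inhibitor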
Target sequence (P9WQA3 whole entry, looked up): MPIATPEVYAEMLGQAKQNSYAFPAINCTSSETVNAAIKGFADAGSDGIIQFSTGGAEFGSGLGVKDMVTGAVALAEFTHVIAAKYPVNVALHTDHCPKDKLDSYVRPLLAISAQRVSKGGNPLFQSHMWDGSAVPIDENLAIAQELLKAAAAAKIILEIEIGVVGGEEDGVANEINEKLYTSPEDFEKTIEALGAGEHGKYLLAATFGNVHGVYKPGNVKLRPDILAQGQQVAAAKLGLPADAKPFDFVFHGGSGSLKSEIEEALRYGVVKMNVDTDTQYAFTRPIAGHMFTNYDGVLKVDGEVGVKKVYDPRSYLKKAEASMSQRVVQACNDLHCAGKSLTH
Vc quorum ag – quorum light induction in luxS cqsA deficient V. cholerae; 0.16% of 350,000 active; activation, % at 18.7 µM; V. cholerae BH1578 lux reporter, luminescence, 6 h; in the data active means activation mostly above about 9.7%, no sharp cut-off
BioA inh – inhibitors of Mycobacterium tuberculosis BioA enzyme; purified M. tuberculosis BioA enzyme, plate reader; 0.096% of 360,000 active; inhibition, % at 9.99 µM; in the data active means inhibition above about 40%
GDH-TPI counter-1 – inhibits GDH-TPI coupling enzymes, artifact for Mtb FBA screen. GDH-TPI coupled enzyme counterscreen, NADH absorbance. inhibition, % at 4.8 µM. 1.2% of 360,000 active. AID 588335; in the data active means inhibition above about 30%;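 further: 0% = DMSO wells and 100% = wells lacking the enzyme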
Mtb FBA inh conf – confirmation of M. tuberculosis fructose-bisphosphate aldolase inhibitors; 78% of 5,600 active; inhibition, % at 1 µM; purified M. tuberculosis FBA, fluorescence read-out; shares compounds with FBA Mtb inh; AID 651616;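 further: 0% = vehicle wells and 100% = reference inhibitor wells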
GDH-TPI counter-2 – counter-screen for M. tuberculosis FBA inhibitors: GDH-TPI coupled enzyme inhibition; shares compounds with FBA Mtb inh; GDH-TPI coupled enzyme counterscreen, fluorescence; inhibition, % at 1 µM; 81% of 5,600 active; in the data active means inhibition above about 10%
* = called active by the depositor; i = inactive; / = no result shown; + = active, no number. In the library only some 3% were active in any assay of this set; here they are far more common. Unless noted, no stated cut-off is given here; in the data, active means inhibition above about 27%; inactive means the rest.

SMILES | FBA Mtb inh | Vc quorum ag | BioA inh | GDH-TPI counter-1 | Mtb FBA inh conf | GDH-TPI counter-2
O=C(/C=C\c1ccccc1)NCC(=O)N/N=C/c1ccc(O)cc1O | 4.9 | i | 0.6 | 29.6 | / | /
CC1CN(S(=O)(=O)c2ccc(C(=O)Nc3ccc(S(=O)(=O)Nc4nccs4)cc3)cc2)CC(C)O1 (stereo unspecified) | 0.2 | -0.5 | / | 12.6 | / | /
CCN(CC(=O)Nc1c(F)cccc1F)C(=O)COc1ccc2c(C)cc(=O)oc2c1 | 29.9* | -0.9 | / | 12.7 | 123.4* | 109.3*
CN1CCN(C(=O)c2cc3c(ccc4ccccc43)oc2=O)CC1 | 54.0* | i | -2.0 | 11.8 | 45.1* | 30.5*
CCCCCCCCn1c(=O)c(C(=O)OC)c(N)c2ccccc21 | 2.4 | -0.1 | 0.8 | -10.9 | / | /
Cc1ccc(OCCNC(=O)c2ccccc2N)cc1 | 49.0* | 9.7 | -0.7 | 2.0 | + | 190.9*
Cc1cccn2c(=O)c3cc(C(=O)N4CCCCC4C)sc3nc12 (stereo unspecified) | 22.9 | -3.8 | -1.2 | 15.5 | / | /
CC(C)NC(=O)Nc1ccc2c(c1)C(=O)N([C@@H](C)CO)C[C@H](C)[C@@H](CN(C)C)OCCCC[C@H](C)O2 | / | / | -0.6 | / | / | /
COc1cc(C#Cc2c(-c3cncn3C)n(C)c3ccc(-c4ccc5cc[nH]c5c4)cc23)cc(OC)c1 | 34.6* | i | -2.4 | 22.7 | 56.5* | 46.1*
Cc1cc(OCC(=O)NCC2CCC(C(=O)O)CC2)c2c(C)cc(=O)oc2c1 (stereo unspecified) | 21.4 | -0.6 | -1.3 | 9.8 | / | /
COc1ccccc1CNC(=O)c1ccccc1NS(C)(=O)=O | 29.5* | -0.1 | -0.7 | -7.5 | 101.9* | 79.8*
COCCN1CC(O)=C(c2nc3ccccc3c(=O)[nH]2)C1=N | 45.6* | i | -4.8 | 20.2 | / | +
CCCc1cc(-n2ccnc2C)n2c(nc3ccccc32)c1C#N | 7.2 | i | 2.5 | 4.6 | / | /
CCCC(=O)Nc1nc2ccc(OC)cc2s1 | 0.3 | -0.3 | -1.4 | 5.6 | / | /
COc1ccc2cc3cc(C(=O)NC4CC4)sc3nc2c1 | 101.8* | -0.2 | -0.6 | 23.5 | 129.5* | 117.1*
CCCc1cc(=O)oc2cc(OCC(=O)N3CCC(C(N)=O)CC3)ccc12 | 26.1 | -0.6 | 0.0 | 10.8 | / | /
CCC(=O)Nc1ccc2c(c1)OC[C@H](C)N(C(=O)NC(C)C)C[C@H](C)[C@H](OC)CN(C)C2=O | / | / | -0.5 | / | / | /
CN1c2ccc(-c3ccccc3)cc2[C@H]2[C@H](CCN2C(=O)c2ccccc2)[C@@H]1CO | / | / | -0.6 | / | / | /
c1cncc(CNc2cccc(-c3nc4ccccc4[nH]3)c2)c1 | 47.8* | i | 16.0 | 7.8 | 0.2 | -3.2
O=C(C[C@@H]1C[C@H]2c3cc(NC(=O)Nc4ccccc4)ccc3O[C@H]2[C@@H](CO)O1)NC1CCCC1 | / | / | -0.8 | / | / | /
Cc1noc(C)c1S(=O)(=O)Nc1ccc2c(c1)C(=O)N([C@@H](C)CO)C[C@@H](C)[C@@H](CN(C)S(C)(=O)=O)O2 | / | / | -0.1 | / | / | /
COC(=O)c1cc(-c2c(C)oc3cc(OC)ccc3c2=O)c(C)o1 | -3.3 | 4.2 | 34.2 | -7.4 | / | /
CN1C(=O)c2cc(NC(=O)c3ccc(C(F)(F)F)cc3)ccc2OC[C@H]2O[C@H](CC(=O)O)CC[C@@H]21 | / | / | -2.3 | / | / | /
CC(C)(NC(=O)c1cc(Cl)c2ccccc2c1O)C(=O)O | 55.8* | 2.3 | -1.0 | 14.7 | 65.6* | 56.9*
COc1cccc(/C=C/C(=O)OCC(=O)c2c(N)n(C)c(=O)n(C)c2=O)c1 | 63.4* | -1.3 | -1.0 | 19.5 | 85.8* | 59.3*
SMILES | FBA Mtb inh | Vc quorum ag | BioA inh | GDH-TPI counter-1 | Mtb FBA inh conf | GDH-TPI counter-2
Cc1ccc(CNC(=O)CN(Cc2cccs2)C(=O)C2(C)CC(=O)N=C3C=CC=CN32)cc1 (stereo unspecified) | 80.3* | 0.4 | 0.2 | 14.4 | 50.7* | 39.1*
COc1ccc(-c2cc(=O)oc3cc(OC(=O)C4CCCCC4)c(Cl)cc23)cc1 | 44.7* | / | / | 8.5 | 46.1* | 42.0*
Cc1ccc2nc(-c3ccc(S(=O)(=O)N4CCCCC4)cc3)cn2c1 | 52.9* | -0.2 | / | 0.3 | 45.2* | 39.1*
O=C(Nc1ccc(Cl)cn1)c1cc2c(s1)-c1ccccc1OC2 | 47.3* | -0.4 | -0.4 | 11.1 | 25.6 | 20.1*
c1ccc(-c2cn3ccccc3n2)cc1 | 35.3* | -0.8 | -0.4 | 3.5 | 7.6 | 2.5
COc1ccc(C2CC(c3cccc(Br)c3)=NN2c2ccc(S(N)(=O)=O)cc2)cc1 (stereo unspecified) | 102.1* | i | -3.1 | 14.6 | 42.2* | 30.9*
C[C@@H]1CCCCO[C@@H](CN(C)C(=O)Nc2cccc3ccccc23)[C@H](C)CN([C@@H](C)CO)C(=O)c2cc(NS(=O)(=O)c3ccc(F)cc3)ccc2O1 | / | / | -1.5 | / | / | /
